Measurements as given in PubChem BioAssay (NCI).
This is part of a sample that, as a whole, favours compounds with a hit. Of some 79,000 tested, about 15% had one in any assay. Active and inactive are the calls of the source. Cut-off read from the data, not from the text of the source: active = growth inhibition above about 70%; inactive = the rest.

Tests used:
[1] = NCI Yeast Anticancer Drug Screen. Data for the rad50 strain (AID 155);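 note: 0% = growth of vehicle-only cultures of the same strain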; details: S. cerevisiae rad50 strain growth inhibition, active compounds read high
Outline: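 Compounds were tested on a yeast strain with an engineered DNA damage repair alteration; the reported value is growth inhibition normalised to vehicle treatment.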

[2] = NCI Yeast Anticancer Drug Screen. Data for the mec2-1 strain (AID 157); details: S. cerevisiae mec2-1 strain, active compounds read high
Outline: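 Test agents were screened against the mec2-1 yeast strain, with defined DNA repair or cell cycle alteration. Growth was scored as inhibition against vehicle-only controls.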

[3] = NCI Yeast Anticancer Drug Screen. Data for the sgs1 mgt1 strain (AID 161);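 note: 0% = growth of cultures given vehicle only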; details: S. cerevisiae sgs1 mgt1 strain, active compounds read high
Outline: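 Read-out: growth inhibition vs vehicle controls. Cells: mutant yeast strain deficient in DNA damage repair.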

[4] = NCI Yeast Anticancer Drug Screen. Data for the cln2 rad14 strain (AID 165);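 note: 0% = growth equal to vehicle treated cultures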; details: S. cerevisiae cln2 rad14 strain, active compounds read high
Outline: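 Growth of compound-exposed yeast (cln2 rad14 genotype) measured and expressed as inhibition relative to vehicle.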

[5] = NCI Yeast Anticancer Drug Screen. Data for the bub3 strain (AID 167); details: S. cerevisiae bub3 mutant strain, active compounds read high
Outline: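 Growth of a checkpoint-deficient yeast mutant is measured after compound exposure. Values represent inhibition relative to vehicle.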

[6] = NCI Yeast Anticancer Drug Screen. Data for the mlh1 rad18 strain (AID 175); details: S. cerevisiae mlh1 rad18 strain growth inhibition, active compounds read high
Outline: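 In this whole-cell yeast screen, a strain with altered DNA damage repair is challenged with compound, and its growth is measured against matched vehicle-treated controls.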

[7] = at 5.0 µM (retest, dose inferred, filed as 0.5)
[8] = at 50.0 µM (retest, dose inferred, filed as 5.0)

Measured: growth inhibition

O=P(N=P(c1ccccc1)(c1ccccc1)c1ccccc1)(c1ccccc1)c1ccccc1
active: [1]; [7] 70% | [1]; [8] 96% | [1]; at 50.0 µM 88% | [2]; [8] 99% | [2]; at 50.0 µM 91.6% | [3]; [8] 99% | [3]; at 50.0 µM 79% | [4]; [8] 98% | [4]; at 50.0 µM 92.5% | [5]; [8] 99% | [5]; at 50.0 µM 87.2% | [6]; [7] 71% | [6]; [8] 98% | [6]; at 50.0 µM 88.7%
inactive: [2]; [7] 60% | [3]; [7] 49% | [4]; [7] 40% | [5]; [7] 62%

COc1ccc(CN2CCCN(Cc3ccc(OC)cc3)C2Cc2cc(Cl)ccc2OC)cc1
active: [1]; at 50.0 µM 82.4% | [3]; at 50.0 µM 80.7% | [6]; [8] 85% | [6]; at 50.0 µM 77.8%
inactive: [1]; [7] -3% | [1]; [8] 58% | [2]; [7] -3% | [2]; [8] 61% | [2]; at 50.0 µM 48.8% | [3]; [7] -44% | [3]; [8] 63% | [4]; [7] -6% | [4]; [8] 19% | [4]; at 50.0 µM 33.4% | [5]; [7] -5% | [5]; [8] 56% | [5]; at 50.0 µM 56.5% | [6]; [7] 18%

COc1ccc2c(c1)C1(C)CCCC(C)(C(=O)O)C1C(Br)C2=O (stereo not given)
inactive: [1]; [7] 6% | [1]; at 50.0 µM 69.8% | [2]; [7] 20% | [2]; at 50.0 µM 46.6% | [3]; [7] -12% | [4]; [7] -8% | [4]; at 50.0 µM 37.4% | [5]; [7] 6% | [5]; at 50.0 µM 35.2% | [6]; [7] 21%
active: [1]; [8] 91% | [2]; [8] 98% | [3]; [8] 97% | [3]; at 50.0 µM 84% | [4]; [8] 96% | [5]; [8] 96% | [6]; [8] 96% | [6]; at 50.0 µM 72.2%

CCc1ccccc1NC(=O)C(C#N)C1=C(Cl)C(=O)c2ccccc2C1=O (stereo not given)
inactive: [1]; [7] 53% | [3]; [7] 51% | [4]; [7] 20% | [4]; at 50.0 µM 50.9% | [6]; [7] 44%
active: [1]; [8] 98% | [1]; at 50.0 µM 97.2% | [2]; [7] 71% | [2]; [8] 98% | [2]; at 50.0 µM 98.7% | [3]; [8] 98% | [3]; at 50.0 µM 97.3% | [4]; [8] 98% | [5]; [7] 94% | [5]; [8] 98% | [5]; at 50.0 µM 97.3% | [6]; [8] 97% | [6]; at 50.0 µM 98.1%

Cc1occc1C(=S)Nc1ccc(Cl)c(COC(C)(C)C)c1
active: [1]; [8] 74% | [1]; at 50.0 µM 78.9% | [2]; [8] 74% | [2]; at 50.0 µM 84.3% | [3]; [8] 84% | [3]; at 50.0 µM 85.7% | [4]; [8] 86% | [4]; at 50.0 µM 84.8% | [5]; [8] 90% | [5]; at 50.0 µM 86.2% | [6]; [8] 85% | [6]; at 50.0 µM 78.5%
inactive: [1]; [7] 26% | [2]; [7] 6% | [3]; [7] 17% | [4]; [7] 22% | [5]; [7] 26% | [6]; [7] 19%

Cc1ccccc1C(O)(c1ccccc1C)C1(O)CCN(C)CC1
inactive: [1]; [7] 0% | [1]; [8] -3% | [2]; [7] -4% | [2]; [8] 0% | [3]; [7] 2% | [3]; [8] -10% | [4]; [7] -7% | [4]; [8] -11% | [5]; [7] -4% | [5]; [8] -11% | [6]; [7] 13% | [6]; [8] -2%
active: [1]; at 50.0 µM 86.2% | [2]; at 50.0 µM 96.7% | [3]; at 50.0 µM 96.2% | [4]; at 50.0 µM 91.8% | [5]; at 50.0 µM 96.2% | [6]; at 50.0 µM 98.7%

COc1ccccc1NC(c1ccccc1)c1ccc2cccnc2c1O (stereo not given)
inactive: [1]; [7] 2% | [1]; [8] 50% | [2]; [7] 3% | [2]; [8] 60% | [2]; at 50.0 µM 49.2% | [3]; [7] 7% | [3]; [8] 45% | [4]; [7] -7% | [4]; [8] -1% | [4]; at 50.0 µM 15.2% | [5]; [7] -5% | [5]; [8] 18% | [5]; at 50.0 µM 2.9% | [6]; [7] -23% | [6]; [8] 44%
active: [1]; at 50.0 µM 81.2% | [3]; at 50.0 µM 73.2% | [6]; at 50.0 µM 75%

N#CC12CC3=C(N=C1NC1=C(CCc4ccccc41)C2)c1ccccc1CC3 (stereo not given)
inactive: [1]; [7] 24% | [1]; [8] 51% | [1]; at 50.0 µM 57.8% | [2]; [7] 19% | [2]; [8] 34% | [2]; at 50.0 µM 42.8% | [3]; [7] 20% | [3]; [8] 44% | [3]; at 50.0 µM 48.5% | [4]; [7] 18% | [4]; [8] 29% | [4]; at 50.0 µM 17.9% | [5]; [7] 23% | [5]; [8] 45% | [5]; at 50.0 µM 51.1% | [6]; [7] 20% | [6]; [8] 60% | [6]; at 50.0 µM 24.6%

Cn1nc2c(c(Cl)c1=O)Nc1ccccc1O2
inactive: [1]; [7] -32% | [1]; [8] -16% | [1]; at 50.0 µM 0.85% | [2]; [7] -9% | [2]; [8] -34% | [2]; at 50.0 µM -30.4% | [3]; [7] -20% | [3]; [8] -19% | [3]; at 50.0 µM -24.8% | [4]; [7] -8% | [4]; [8] -9% | [4]; at 50.0 µM 23.1% | [5]; [7] -45% | [5]; [8] -18% | [5]; at 50.0 µM 1.35% | [6]; [7] -25% | [6]; [8] -14% | [6]; at 50.0 µM -6.7%

CC1CCC(NCCOC(=O)c2ccc([N+](=O)[O-])cc2)CC1 (stereo not given)
active: [1]; at 50.0 µM 70.8%
inactive: [1]; [7] 2% | [1]; [8] 23% | [2]; [7] 1% | [2]; [8] 18% | [2]; at 50.0 µM -2.9% | [3]; [7] 1% | [3]; [8] 24% | [3]; at 50.0 µM 54.5% | [4]; [7] -75% | [4]; [8] 41% | [4]; at 50.0 µM 31.9% | [5]; [7] -8% | [5]; [8] -71% | [5]; at 50.0 µM 17.6% | [6]; [7] -3% | [6]; [8] 6% | [6]; at 50.0 µM 42.9%
